Data as given in the supplement of paper PMC10849652.
About 8,800 targets were measured; listed, in parts, are those with a hit and a random draw of the rest. About 0.5% of all pairs of compound and target were hits.

Key:
Experiment in all cases: log2 fold change, soluble protein after heating vs DMSO (PISA); higher = thermal stabilisation; K562 lysate, 10 uM; active = over 0.2 and 3.5 SD of the protein, either way, in both replicates (recomputed)
nilotinib = compound: Cc1cn(-c2cc(NC(=O)c3ccc(C)c(Nc4nccc(-c5cccnc5)n4)c3)cc(C(F)(F)F)c2)cn1 [nilotinib]
Summary of the method: (§1)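 Values give the log-two fold change in thermal stability against solvent controls, from duplicates. Crude K562 extract at 1 mg/mL protein, made by dounce homogenisation in PBS pH 7.4 with 1 mM MgCl2, was treated with 10 μM compound for 30 min. After 3 min heating across 48°C-58°C, aliquots were pooled, adjusted to 0.5% NP-40 at 4°C and centrifuged at 21,000xg for 90 min. The supernatant was measured by TMTpro 16plex LC-MS/MS with channel sums equalised.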

[1] = compound: Cc1nc(Nc2n[nH]c3c2CN(C(=O)N[C@H](CN(C)C)c2ccccc2)C3(C)C)c2sccc2n1
Summary of the method: as §1

dasatinib = compound: Cc1nc(Nc2ncc(C(=O)Nc3c(C)cccc3Cl)s2)cc(N2CCN(CCO)CC2)n1 [dasatinib]
Summary of the method: as §1

[2] = compound: Cc1ncc(-c2ccnc(Nc3ccc(S(C)(=O)=O)cc3)n2)n1C(C)C
Summary of the method: as §1

[3] = compound: Cn1cc(-c2ccc3c(c2)CCN3C(=O)Cc2cccc(C(F)(F)F)c2)c2c(N)ncnc21
Summary of the method: as §1

quisinostat = compound: Cn1cc(CNCC2CCN(c3ncc(C(=O)NO)cn3)CC2)c2ccccc21 [quisinostat]
Summary of the method: as §1

tipifarnib = compound: Cn1cncc1[C@@](N)(c1ccc(Cl)cc1)c1ccc2c(c1)c(-c1cccc(Cl)c1)cc(=O)n2C [tipifarnib]
Summary of the method: as §1

[4] = compound: NC(=O)Nc1cc(-c2cccc(F)c2)sc1C(=O)N[C@H]1CCCNC1
Summary of the method: as §1

[5] = compound: NC(=O)c1cnc(N[C@@H]2CCCC[C@@H]2N)nc1Nc1cccc(-n2nccn2)c1
Summary of the method: as §1

[6] = compound: NC1(c2ccc(-c3nc4ccn5c(=O)[nH]nc5c4cc3-c3ccccc3)cc2)CCC1
Summary of the method: as §1

Measured: log2 fold change

QSER1, A0A3B3IRW6
inactive: nilotinib -0.028 | [1] 0.056 | dasatinib 0.018 | [2] 0.042 | [3] 0.052 | quisinostat -0.117 | tipifarnib -0.048 | [4] 0.064 | [5] -0.027 | [6] -0.048

RMC1 (UniProt Q96DM3)
UniProt Q96DM3, sequence (Q96DM3 whole entry, looked up): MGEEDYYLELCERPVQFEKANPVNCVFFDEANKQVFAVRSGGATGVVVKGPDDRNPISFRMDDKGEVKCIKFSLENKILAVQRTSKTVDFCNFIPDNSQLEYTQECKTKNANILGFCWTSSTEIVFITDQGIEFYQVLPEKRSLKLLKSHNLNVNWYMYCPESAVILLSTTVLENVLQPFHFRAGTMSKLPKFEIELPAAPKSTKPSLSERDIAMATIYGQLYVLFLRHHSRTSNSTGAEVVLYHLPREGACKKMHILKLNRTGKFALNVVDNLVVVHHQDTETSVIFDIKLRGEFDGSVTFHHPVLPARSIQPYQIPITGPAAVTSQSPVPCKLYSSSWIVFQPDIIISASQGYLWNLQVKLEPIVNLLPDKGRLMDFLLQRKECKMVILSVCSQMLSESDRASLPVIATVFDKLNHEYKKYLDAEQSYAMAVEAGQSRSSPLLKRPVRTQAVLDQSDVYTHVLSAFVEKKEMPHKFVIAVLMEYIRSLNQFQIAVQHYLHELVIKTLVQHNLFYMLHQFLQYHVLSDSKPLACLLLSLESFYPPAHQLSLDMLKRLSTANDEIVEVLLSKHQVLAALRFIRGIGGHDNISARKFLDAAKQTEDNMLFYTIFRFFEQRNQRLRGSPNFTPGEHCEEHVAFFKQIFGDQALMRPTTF
inactive: nilotinib 0.027 | [1] 0.005 | dasatinib 0.008 | [2] -0.002 | [3] 0.003 | quisinostat -0.02 | tipifarnib -0.057 | [4] 0.035 | [5] -0.007 | [6] 0.036

RFC5 (UniProt P40937)
UniProt P40937, sequence (P40937 whole entry, looked up): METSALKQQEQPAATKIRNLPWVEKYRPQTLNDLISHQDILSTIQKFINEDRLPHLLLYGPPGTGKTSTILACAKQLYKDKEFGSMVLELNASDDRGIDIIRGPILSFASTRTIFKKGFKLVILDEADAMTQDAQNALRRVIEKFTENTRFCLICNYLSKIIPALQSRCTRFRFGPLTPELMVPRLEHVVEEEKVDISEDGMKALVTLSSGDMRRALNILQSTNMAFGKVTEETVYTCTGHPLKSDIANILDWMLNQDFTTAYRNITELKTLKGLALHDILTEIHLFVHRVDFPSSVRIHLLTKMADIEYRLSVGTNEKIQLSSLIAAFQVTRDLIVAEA
inactive: nilotinib 0.005 | [1] 0.001 | dasatinib -0.06 | [2] -0.005 | [3] 0.025 | quisinostat -0.078 | tipifarnib -0.023 | [4] 0.074 | [5] 0.025 | [6] -0.02

SCCPDH (UniProt Q8NBX0)
UniProt Q8NBX0, sequence (Q8NBX0 whole entry, looked up): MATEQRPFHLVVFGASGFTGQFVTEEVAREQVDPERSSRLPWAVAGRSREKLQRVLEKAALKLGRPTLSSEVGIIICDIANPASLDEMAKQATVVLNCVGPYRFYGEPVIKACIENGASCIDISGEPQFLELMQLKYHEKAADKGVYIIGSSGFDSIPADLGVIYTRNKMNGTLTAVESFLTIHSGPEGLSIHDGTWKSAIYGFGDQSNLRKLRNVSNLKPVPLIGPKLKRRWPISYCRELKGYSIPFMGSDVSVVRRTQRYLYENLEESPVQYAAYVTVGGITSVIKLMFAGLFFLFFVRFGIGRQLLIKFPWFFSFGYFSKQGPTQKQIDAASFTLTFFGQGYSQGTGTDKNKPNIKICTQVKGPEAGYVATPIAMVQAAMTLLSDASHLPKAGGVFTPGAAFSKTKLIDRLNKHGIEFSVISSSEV
inactive: nilotinib 0.12 | [1] -0.002 | dasatinib 0.058 | [2] 0.151 | [3] -0.019 | quisinostat -0.058 | tipifarnib 0.049 | [4] -0.217 | [5] -0.081 | [6] 0.022

RNF181 (UniProt Q9P0P0)
UniProt Q9P0P0, sequence (Q9P0P0 whole entry, looked up): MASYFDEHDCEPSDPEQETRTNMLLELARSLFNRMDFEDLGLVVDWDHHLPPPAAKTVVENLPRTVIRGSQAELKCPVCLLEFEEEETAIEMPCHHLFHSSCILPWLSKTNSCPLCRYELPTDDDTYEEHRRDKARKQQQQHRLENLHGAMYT
inactive: nilotinib 0.023 | [1] 0.027 | dasatinib 0.013 | [2] 0.007 | [3] -0.004 | quisinostat -0.027 | tipifarnib -0.03 | [4] 0.006 | [5] -0.01 | [6] -0.023

RNF40 (UniProt O75150)
UniProt O75150, sequence (O75150 whole entry, looked up): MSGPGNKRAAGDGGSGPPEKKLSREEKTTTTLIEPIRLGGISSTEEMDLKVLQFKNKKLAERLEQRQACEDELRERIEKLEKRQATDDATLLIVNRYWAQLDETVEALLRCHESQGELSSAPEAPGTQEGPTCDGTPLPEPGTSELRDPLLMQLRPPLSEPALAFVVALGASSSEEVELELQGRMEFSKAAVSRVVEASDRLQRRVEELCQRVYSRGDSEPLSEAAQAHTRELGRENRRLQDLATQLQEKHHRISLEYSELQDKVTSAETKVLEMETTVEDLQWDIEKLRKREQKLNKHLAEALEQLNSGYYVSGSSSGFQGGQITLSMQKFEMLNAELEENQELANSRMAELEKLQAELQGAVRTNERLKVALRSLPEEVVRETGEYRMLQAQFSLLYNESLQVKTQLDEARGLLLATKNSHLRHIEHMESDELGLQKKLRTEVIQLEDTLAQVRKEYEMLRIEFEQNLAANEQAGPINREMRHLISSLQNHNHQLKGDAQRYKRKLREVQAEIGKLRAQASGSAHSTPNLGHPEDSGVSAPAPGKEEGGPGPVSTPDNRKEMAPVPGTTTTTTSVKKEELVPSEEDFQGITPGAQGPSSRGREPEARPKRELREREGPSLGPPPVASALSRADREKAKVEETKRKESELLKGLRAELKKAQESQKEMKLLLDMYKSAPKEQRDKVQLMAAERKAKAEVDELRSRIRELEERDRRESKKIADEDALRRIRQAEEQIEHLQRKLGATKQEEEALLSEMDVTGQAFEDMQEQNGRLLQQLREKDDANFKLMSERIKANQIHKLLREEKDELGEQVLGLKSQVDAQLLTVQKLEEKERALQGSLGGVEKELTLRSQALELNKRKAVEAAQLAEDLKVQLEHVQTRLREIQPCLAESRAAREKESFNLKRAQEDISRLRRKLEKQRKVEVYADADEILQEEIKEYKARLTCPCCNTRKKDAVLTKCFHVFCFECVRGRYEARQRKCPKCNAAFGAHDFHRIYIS
inactive: nilotinib -0.022 | [1] 0.009 | dasatinib -0.012 | [2] 0.003 | [3] 0.031 | quisinostat -0.029 | tipifarnib 0.003 | [4] 0.031 | [5] 0.009 | [6] -0.012
